Test results taken from PubChem BioAssay AID1159580 (chemical genetic matrix, 2015).
Values joined by “and” are separate entries in the source; they are usually repeats but may differ in a detail not shown here. Identical values can stand only once. Out of some 5,500 compounds screened, about 2,000 (36%) were called active. Not shown: some 18% with an inconclusive outcome. Cut-off read from the data, not from the text of the source: active = normalized growth mostly below about 0.91 (no sharp cut-off); inconclusive = no clear call, values can overlap the other calls; inactive = mostly above about 0.92. This is one part of the list.

Assay: chemical genetic growth profiling, strain panel (AID 1159580);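 note: tested at 20 µM; growth read once vehicle control cultures reached saturation at 30 °C; 1 = growth at the plate median or of vehicle wells; lower values mean less growth of the strain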
Conditions: S. cerevisiae deletion strains, growth OD

Measured: normalized growth

C=NC(C(=O)NC1C(=O)N2C1SC(C)(C)C2C(=O)O)c1ccccc1 (configuration not stated)
inactive: locus YAL013W, strain DEP1, active compounds read low 1.01 | locus YAL021C, strain ccr4, active compounds read low 0.991 | locus YAL026C, strain drs2, active compounds read low 0.994 | locus YAL030W, strain snc1, active compounds read low 1 | locus YBL061C, strain skt5, active compounds read low 1.02 | locus YBR009C, strain hhf1, active compounds read low 0.994 | locus YBR021W, strain FUR4, active compounds read low 0.999 | locus YBR023C, strain chs3, active compounds read low 0.995 | locus YBR171W, strain sec66, active compounds read low 1.02 | locus YBR229C, strain ROT2, active compounds read low 1 | locus YBR231C, strain swc5, active compounds read low 1.02 | locus YBR279W, strain paf1, active compounds read low 1 | locus YCL011C, strain gbp2, active compounds read low 0.989 | locus YCL016C, strain dcc1, active compounds read low 0.986 | locus YCL029C, strain bik1, active compounds read low 1.02 | locus YCL061C, strain MRC1, active compounds read low 0.991 | locus YCL069W, strain vba3, active compounds read low 1.01 | locus YCR088W, strain abp1, active compounds read low 1 | locus YDL005C, strain med2, active compounds read low 0.998 | locus YDL035C, strain GPR1, active compounds read low 1.01 | locus YDL040C, strain nat1, active compounds read low 1.01 | locus YDL074C, strain BRE1, active compounds read low 0.986 | locus YDL101C, strain DUN1, active compounds read low 1.01 | locus YDL134C, strain PPH21, active compounds read low 1.01 | locus YDL185W, strain tfp1, active compounds read low 1.01 | locus YDL192W, strain arf1, active compounds read low 1.01 | locus YDR001C, strain nth1, active compounds read low 0.989 | locus YDR069C, strain doa4, active compounds read low 1.03 | locus YDR101C, strain arx1, active compounds read low 1 | locus YDR137W, strain rgp1, active compounds read low 1.01 | locus YDR150W, strain NUM1, active compounds read low 1.01 | locus YDR159W, strain sac3, active compounds read low 1.07 | locus YDR162C, strain NBP2, active compounds read low 1.03 | locus YDR195W, strain ref2 1 | locus YDR297W, strain sur2, active compounds read low 1.03 | locus YDR318W, strain mcm21, active compounds read low 1.02 | locus YDR334W, strain swr1, active compounds read low 1 | locus YDR335W, strain msn5, active compounds read low 0.983 | locus YDR388W, active compounds read low 1 | locus YDR392W, strain spt3, active compounds read low 0.867 | locus YDR502C, strain sam2, active compounds read low 1.02 | locus YEL003W, strain gim4, active compounds read low 1 | locus YEL037C, strain rad23, active compounds read low 0.994 | locus YEL061C, strain CIN8 (second series), active compounds read low 0.995 | locus YEL061C, strain CIN8, active compounds read low 1 | locus YER015W, strain faa2, active compounds read low 0.978 | locus YER016W, strain bim1, active compounds read low 1.01 | locus YER110C, active compounds read low 1.01 | locus YER111C, strain swi4, active compounds read low 1 | locus YER155C, strain BEM2 (second series), active compounds read low 1.03 | locus YER155C, strain BEM2, active compounds read low 1 | locus YER167W, strain BCK2, active compounds read low 1.02 | locus YFR010W, strain ubp6, active compounds read low 0.993 | locus YGL078C, strain dbp3, active compounds read low 1 | locus YGL086W, strain mad1, active compounds read low 1.02 | locus YGL167C, strain pmr1, active compounds read low 0.992 | locus YGL173C, strain kem1, active compounds read low 1.01 | locus YGL227W, strain vid30, active compounds read low 0.996 | locus YGL240W, strain doc1, active compounds read low 1.04 | locus YGL248W, strain PDE1, active compounds read low 1.02 | locus YGL253W, strain hxk2, active compounds read low 1.01 | locus YGR078C, strain PAC10, active compounds read low 1.01 | locus YGR135W, strain pre9, active compounds read low 1.01 | locus YGR229C, strain SMI1, active compounds read low 0.977 | locus YGR252W, strain gcn5, active compounds read low 1.07 | locus YHR013C, strain ard1, active compounds read low 0.973 | locus YHR027C, strain rpn1, active compounds read low 0.992 | locus YHR030C, strain SLT2, active compounds read low 1.01 and 1 | locus YHR079C, strain IRE1 (second series), active compounds read low 1.01 | locus YHR079C, strain IRE1, active compounds read low 1 | locus YHR094C, strain hxt1, active compounds read low 1.01 | locus YHR129C, strain ARP1, active compounds read low 1.01 | locus YHR142W, strain chs7, active compounds read low 0.994 | locus YHR200W, strain rpn10, active compounds read low 1.03 | locus YIL066C, strain RNR3, active compounds read low 1.01 | locus YIL073C, strain SPO22, active compounds read low 1.07 | locus YIL125W, strain kgd1, active compounds read low 1.01 | locus YIR030C, strain dcg1, active compounds read low 1.02 | locus YJL092W, strain hpr5, active compounds read low 0.994 | locus YJL095W, strain BCK1 (second series), active compounds read low 1 | locus YJL095W, strain BCK1, active compounds read low 1.01 and 0.995 | locus YJL115W, strain asf1, active compounds read low 0.973 | locus YJL129C, strain trk1, active compounds read low 0.991 | locus YJL134W, strain LCB3, active compounds read low 1.01 | locus YJL154C, strain vps35, active compounds read low 1 | locus YJL164C, strain tpk1, active compounds read low 0.977 | locus YJL166W, strain qcr8, active compounds read low 1.02 | locus YJL168C, strain set2, active compounds read low 1.01 | locus YJL187C, strain SWE1 (second series), active compounds read low 1.01 | locus YJL187C, strain SWE1, active compounds read low 1.02 | locus YJR043C, strain POL32, active compounds read low 0.992 | locus YJR066W, strain TOR1, active compounds read low 0.988
